# Laboratory results from the supplement of paper PMC9950053.
# Structures can show the parent of a compound that is named as a salt.
# Tested on: Danio rerio larvae (5 dpf)
# Experiment: combined upward orientation toward moving lines (periods 7-14) minus DMSO control (percentage points); higher = more orientation with moving lines than DMSO larvae
# Details: 10 µM; exposure time: 3 h pre-incubation + 3 h imaging
# Protocol: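 Wild-type 5 dpf zebrafish larvae (n=48 per drug, 96-well plates, 28.5 °C) were exposed to Tocris FDA-approved library compounds at 10 µM (0.1% DMSO) for 3 h before and 3 h during imaging. Images were taken every 6 s during visual and acoustic stimuli, and larvae were tracked with Z-LaP Tracker. Each measure is the treated-group mean minus the DMSO control mean (n=844), in percentage points. This mapping covers compounds with 5-character plate codes.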
row,SMILES,combined upward orientation toward moving lines
1,C[C@@H]1C[C@H]2[C@@H]3CCC4=CC(=O)C=C[C@]4(C)[C@@]3(F)[C@@H](O)C[C@]2(C)[C@@]1(O)C(=O)CO [Dexamethasone],-5.03
2,OCCN1C[C@H](O)[C@@H](O)[C@H](O)[C@H]1CO [Miglitol],-1.58
3,COc1cc([C@@H]2c3cc4c(cc3[C@@H](O[C@@H]3O[C@@H]5CO[C@@H](C)O[C@H]5[C@H](O)[C@H]3O)[C@H]3COC(=O)[C@H]23)OCO4)cc(OC)c1O [Etoposide],-2.65
4,COc1ccccc1OCC(O)CN1CCN(CC(=O)Nc2c(C)cccc2C)CC1 (configuration not stated) [Ranolazine dihydrochloride],4.03
5,CCCCCCCN(CC)CCCC(O)c1ccc(NS(C)(=O)=O)cc1 (configuration not stated) [Ibutilide hemifumarate],-0.0944
6,CC(=O)Nc1ccc(O)cc1 [Acetaminophen],-1.22
7,C#CCN[C@@H]1CCc2ccccc21 [Rasagiline mesylate],-1.34
8,CC(C)COCC(CN(Cc1ccccc1)c1ccccc1)N1CCCC1 (configuration not stated) [Bepridil hydrochloride],3.56
9,N#Cc1ccc2[nH]cc(CCCCN3CCN(c4ccc5oc(C(N)=O)cc5c4)CC3)c2c1 [Vilazodone hydrochloride],-4.15
10,CC[C@H]1OC(=O)[C@H](C)[C@@H](O[C@H]2C[C@@](C)(OC)[C@@H](O)[C@H](C)O2)[C@H](C)[C@@H](O[C@@H]2O[C@H](C)C[C@H](N(C)C)[C@H]2O)[C@](C)(O)C[C@@H](C)CN(C)[C@H](C)[C@@H](O)[C@]1(C)O [Azithromycin],-3.81
11,O=C(O)C[C@H](O)C[C@H](O)/C=C/c1c(C2CC2)nc2ccccc2c1-c1ccc(F)cc1 [Pitavastatin calcium],2.14
12,O=c1n(CCCN2CCN(c3cccc(Cl)c3)CC2)nc2ccccn12 [Trazodone hydrochloride],-3.19
13,CCCC1O[C@@H]2C[C@H]3[C@@H]4CCC5=CC(=O)C=C[C@]5(C)[C@H]4[C@@H](O)C[C@]3(C)[C@]2(C(=O)CO)O1 (some centres not stated) [Budesonide],0.263
14,CNS(=O)(=O)Cc1ccc2[nH]cc(CCN(C)C)c2c1 [Sumatriptan succinate],-8.09
15,CNC(=O)c1cc(Oc2ccc(NC(=O)Nc3ccc(Cl)c(C(F)(F)F)c3)cc2)ccn1 [Sorafenib],-23.2
16,COc1cc2nccc(Oc3ccc(NC(=O)C4(C(=O)Nc5ccc(F)cc5)CC4)cc3)c2cc1OC,-10.5
17,COCCc1ccc(OCC(O)CNC(C)C)cc1 (configuration not stated) [Metoprolol tartrate],-3.38
18,COc1cc(N)c(Cl)cc1C(=O)NC1CCN(CCCOc2ccc(F)cc2)CC1OC (configuration not stated) [Cisapride],-4.69
19,OC(c1cc(C(F)(F)F)nc2c(C(F)(F)F)cccc12)C1CCCCN1 (configuration not stated) [Mefloquine hydrochloride],5.79

row,SMILES,combined upward orientation toward moving lines
1,CNCc1ccc(-c2[nH]c3cc(F)cc4c3c2CCNC4=O)cc1 [Rucaparib camsylate],2
2,NS(=O)(=O)c1cc2c(cc1Cl)NC(C1CC3C=CC1C3)NS2(=O)=O (configuration not stated) [Cyclothiazide],-2.57
3,CN(C)CCc1c[nH]c2ccc(C[C@H]3COC(=O)N3)cc12 [Zolmitriptan],-1.47
4,CC(C)OC(=O)C(C)(C)Oc1ccc(C(=O)c2ccc(Cl)cc2)cc1 [Fenofibrate],6.13
5,CC(=O)Oc1cc2c(s1)CCN(C(C(=O)C1CC1)c1ccccc1F)C2 (configuration not stated) [Prasugrel],-5.5
6,Cc1cc2c(s1)Nc1ccccc1N=C2N1CCN(C)CC1 [Olanzapine],3.25
7,NC(=O)OCC(COC(N)=O)c1ccccc1 [Felbamate],4.58
8,COc1ccccc1Oc1c(NS(=O)(=O)c2ccc(C(C)(C)C)cc2)nc(-c2ncccn2)nc1OCCO [Bosentan],-0.697
9,CN[C@H]1CC[C@@H](c2ccc(Cl)c(Cl)c2)c2ccccc21 [Sertraline hydrochloride],-5.13
10,C[C@H]1O[C@H](O[C@H]2[C@H](O)[C@@H](O)[C@@H](O[C@H]3[C@H](O)[C@@H](O)C(O)O[C@@H]3CO)O[C@@H]2CO)[C@H](O)[C@@H](O)[C@@H]1N[C@H]1C=C(CO)[C@@H](O)[C@H](O)[C@H]1O (some centres not stated) [Acarbose],4.65
11,N#C[C@@H]1C[C@@H]2C[C@@H]2N1C(=O)[C@@H](N)C12CC3CC(CC(O)(C3)C1)C2 [Saxagliptin hydrochloride],-3.59
12,CCc1nc(N)nc(N)c1-c1ccc(Cl)cc1 [Pyrimethamine],7.4
13,CN(C)C(=N)NC(=N)N [Metformin hydrochloride],1.11
14,Clc1ccc2nsnc2c1NC1=NCCN1 [Tizanidine hydrochloride],-5.19
15,CC(C)(C(=O)O)c1ccc(C(O)CCCN2CCC(C(O)(c3ccccc3)c3ccccc3)CC2)cc1 (configuration not stated) [Fexofenadine hydrochloride],1.12
16,OCc1cc(C(O)CNCCCCCCOCCCCc2ccccc2)ccc1O (configuration not stated) [Salmeterol xinafoate],-1.98
17,CCCc1nn(C)c2c(=O)[nH]c(-c3cc(S(=O)(=O)N4CCN(C)CC4)ccc3OCC)nc12 [Sildenafil citrate],0.372
18,O=C1CCc2ccc(OCCCCN3CCN(c4cccc(Cl)c4Cl)CC3)cc2N1 [Aripiprazole],-7.24
